The values below come from PubChem BioAssay AID1510 (The Scripps Research Institute Molecular Screening Center, 2009).

Out of some 220,000 compounds screened, about 570 (0.26%) were called active. The sample holds actives, similar compounds and a random draw of the others, so the mix is not that of the screen. Rule as the data show it: active = inhibition above about 29%; inactive = the rest.

Sequence of Sphingosine 1-phosphate receptor 4 (Homo sapiens) (O95977 whole entry, looked up): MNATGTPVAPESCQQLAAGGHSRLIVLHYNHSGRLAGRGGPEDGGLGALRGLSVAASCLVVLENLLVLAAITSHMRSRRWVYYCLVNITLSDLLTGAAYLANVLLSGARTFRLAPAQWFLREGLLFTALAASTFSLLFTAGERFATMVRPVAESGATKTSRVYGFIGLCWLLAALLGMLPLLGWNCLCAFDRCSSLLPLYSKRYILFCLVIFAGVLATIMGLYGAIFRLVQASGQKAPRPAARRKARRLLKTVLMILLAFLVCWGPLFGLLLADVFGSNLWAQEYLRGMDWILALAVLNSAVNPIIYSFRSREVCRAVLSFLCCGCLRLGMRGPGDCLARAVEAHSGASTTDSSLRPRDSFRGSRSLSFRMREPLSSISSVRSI

This experiment addresses Sphingosine 1-phosphate receptor 4 (Homo sapiens) (UniProt O95977). Put plainly: blockers of human S1P4 receptor – cell-based, primary screen (AID 1510).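 Also: 0% = wells stimulated with agonist and 100% = vehicle wells without agonist.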 The settings on record: S1P4-expressing cells, antagonist mode, reporter read-out; at 4.98 µM; active compounds read high.
Consider `O=C(O)C1CC=CCC1C(=O)Nc1ccccc1C(=O)N1CCN(c2ccccc2)CC1` (stereo not given), for which the inhibition – broadly, the relative decrease from the control value, in per cent – is -6.52% (inactive).

`CC(C)N(C)C(=O)CCc1nnc(CCc2c[nH]c3ccccc23)o1`: the inhibition was -1.14% (inactive).

As to `O=c1c2cc3c(=O)n(CC4CCCO4)c(=O)c3cc2c(=O)n1CC1CCCO1` (stereo not given), the inhibition is 1.15% (inactive).

For `O=C(/C=C/Sc1ncn[nH]1)c1ccc(Cl)cc1`, the inhibition was 47.2% (active).

For the molecule `Cc1cc(-c2cccs2)nc(-n2cccc2)n1`, the inhibition was -8.93% (inactive).

For the molecule `Cc1nc([N+](=O)[O-])cn1CC(=O)Nc1ccc2c(c1)OCO2`, the inhibition is -4.57% (inactive).

For the molecule `CC1CCCC(NC(=O)c2cccc(N3CCCC3=O)c2)C1C` (stereo not given), the inhibition is -7.04% (inactive).

For the molecule `Cc1ccc2cc(/C=N/Nc3ccc(C(=O)O)cc3)c(Cl)nc2c1`, the inhibition is 4.36% (inactive).

In the case of `O=C(CC1NCCNC1=O)Nc1cc(Cl)cc(Cl)c1` (stereo not given), the inhibition was -3.46% (inactive).

In the case of `C=C(C)CNC(=S)Nc1ccc(S(=O)(=O)Nc2cnc3ccccc3n2)cc1`, the inhibition is 2.29% (inactive).

With `COc1ccc(NC(=O)COC(=O)c2ccncc2)c(OC)c1`, the inhibition is -5.29% (inactive).

Turning to `Cc1onc(NC(=O)c2ccc([N+](=O)[O-])o2)c1Br`, the inhibition is 28.1% (inactive).

Regarding `O=C(CC(=O)Nc1ccc(Cl)c(Cl)c1)N/N=C/c1ccc(O)cc1`, the inhibition was -17.9% (inactive).

For `CC[C@H]1CN2CCc3cc(OC)c(OC)cc3[C@@H]2C[C@@H]1C[C@H]1NCCc2cc(OC)c(OC)cc21`, the inhibition was 82.3% (active).

As to `CCOC(=O)C(C(=O)OCC)C(C#N)c1ccccc1` (stereo not given), the inhibition was -19.7% (inactive).

Take `Cc1ccc(COc2ccc(/C=N/NC(=O)CN3CCCCC3)cc2)cc1`: the inhibition is -8.97% (inactive).

`Fc1ccc(Nc2nnns2)cc1`: the inhibition is -8.7% (inactive).

On to `COc1ccc(CS(=O)/C(Cl)=C(/Cl)C(=O)Nc2ccc(OC)nc2)cc1` (stereo not given), for which the inhibition was 95.9% (active).

Turning to `COc1cc(NC(=O)CN(C)S(=O)(=O)c2ccc3nc(C)sc3c2)cc(OC)c1`, the inhibition is -2.8% (inactive).

As for `CC(=O)N1N=C(c2ccncc2)OC1(Cc1ccccc1)Cc1ccccc1`, the inhibition is 23.2% (inactive).

As for `CCc1ccc2ncc(C(=O)c3ccccc3)c(N3CCOCC3)c2c1`, the inhibition was -14.8% (inactive).

`O=C(/C=C/c1ccc(Cl)c([N+](=O)[O-])c1)c1ccc(O)cc1`: the inhibition was 46.2% (active).

Turning to `CSc1cccc(NC(=O)C2CCCN2S(=O)(=O)c2ccc3c(c2)CCC(=O)N3)c1` (stereo not given), the inhibition is -15% (inactive).

Regarding `CN1CCN(S(=O)(=O)c2cccc(C(=O)O)c2)CC1`, the inhibition was -2.81% (inactive).

As for `COc1ccc(Nc2nc(-c3ccccc3)cs2)cc1`, the inhibition was -20.3% (inactive).

Take `O=C(O)CSc1nccn1-c1cccc(Cl)c1`: the inhibition was -14.5% (inactive).

With `CCNC(=O)COC(=O)CCNC(=O)c1cccc(C)c1`, the inhibition is -16.4% (inactive).

`O=C(NCCOc1ccccc1Cl)C(=O)Nc1ccccc1`: the inhibition is -2.25% (inactive).

For `Cc1cc2oc(C(=O)Nc3c(C)n(C)n(-c4ccccc4)c3=O)c(C)c2cc1Cl`, the inhibition is 29.2% (active).

As for `O=C1C=C(c2ccc(Cl)cc2)C(=O)N1Nc1ccccc1`, the inhibition was 34.7% (active).

Consider `COc1ccc(C(=O)NCc2nnc(SCCOc3ccccc3)n2C)cc1`, for which the inhibition was -1.19% (inactive).

As to `COCC(=O)Nc1cc(C(=O)OC)cc(C(=O)OC)c1`, the inhibition was -10.1% (inactive).

For the molecule `Brc1ccc(-c2nn[nH]n2)cc1`, the inhibition is 11.9% (inactive).

For `CC1CC2=C(CC1/C=N/NC(N)=S)C(C)(C)CCC2` (stereo not given), the inhibition is 29.9% (active).

As for `O=C(Cc1ccc(-c2ccccc2)cc1)NC(c1ccccc1)c1ccccc1`, the inhibition was -5.23% (inactive).

Take `CCc1nnc(NS(=O)(=O)c2ccc(NC(=S)NC(=O)/C=C/c3cccs3)cc2)s1`: the inhibition was 9.53% (inactive).

Regarding `S=C(NCC1CCCO1)N1CCN(c2ccc(Cl)c(Cl)c2)CC1` (stereo not given), the inhibition was 4.85% (inactive).

On to `O=C(Nc1nnc(C2COc3ccccc3O2)o1)c1ccc(F)cc1` (stereo not given), for which the inhibition is -4.96% (inactive).

With `O=C(Nc1ccccc1)OCc1cc(-c2ccc(Cl)cc2)on1`, the inhibition is -6.25% (inactive).

`CC(C)(C)c1ccc(/C=C2\Oc3c(ccc(O)c3CN3CCN(CCO)CC3)C2=O)cc1`: the inhibition is 12.8% (inactive).

Turning to `CS(=O)(=O)c1ccc(Cl)c(NC(=O)Nc2ccccc2)c1`, the inhibition is 17.2% (inactive).

In the case of `CCOC(=O)Cc1ncccc1C(=O)Nc1ccc(OC(F)(F)F)cc1`, the inhibition was -25.3% (inactive).

For the molecule `CCOc1ccc(C(C)=O)cc1COC(=O)c1cnc(Cl)c(Cl)c1`, the inhibition is -30.6% (inactive).

In the case of `CCOC(=O)Cc1csc(NC(=O)CSc2ccc(Br)cc2)n1`, the inhibition was -7.78% (inactive).

As for `COc1ccc(Cl)cc1CSc1ncn[nH]1`, the inhibition is -3.23% (inactive).

On to `CC(=O)Nc1ccc(S(=O)(=O)NC2(C(F)(F)F)C(=O)Nc3c2c(=O)[nH]c(=O)n3Cc2ccccc2)cc1` (stereo not given), for which the inhibition is -16.6% (inactive).

On to `CC(C)c1ccc(Nc2ncccc2C#N)cc1`, for which the inhibition was -16.8% (inactive).

For the molecule `O=C(/C=C/c1ccc(Cl)cc1Cl)NCc1ccco1`, the inhibition is 3.88% (inactive).

For the molecule `Cc1cccc(C(=O)Nc2ccccc2C(=O)NCc2cccnc2)c1`, the inhibition was -7.4% (inactive).

In the case of `COC(=O)C1=C(Nc2ccc(C)cc2)C=C(C)C(C(=O)OC)C1c1ccc(F)cc1` (stereo not given), the inhibition is -18% (inactive).

As to `O=C1Nc2cc(Cl)c(Cl)cc2N(O)N1c1ccccc1Cl`, the inhibition was -11.4% (inactive).

In the case of `CCCCCCCC(=O)NC(Nc1ccccc1OC)C(Cl)(Cl)Cl` (stereo not given), the inhibition is 8.46% (inactive).

Consider `CCn1cc(-c2cc(C(=O)O)on2)c(C)n1`, for which the inhibition is -15.2% (inactive).

For the molecule `Cc1ccc(NC(=O)OCc2cncs2)cc1`, the inhibition was 6.88% (inactive).

As for `O=C(Nc1ccccc1Cc1ccccc1)c1ccc2c(c1)SC1=NS(=O)(=O)CCN12`, the inhibition was -10.9% (inactive).

For the molecule `COc1ccccc1CNC(=O)Cn1c(=O)oc2cc(Cl)ccc21`, the inhibition is 0.8% (inactive).

Regarding `CCc1c(C)nc2cc(-c3cccs3)[nH]n2c1=O`, the inhibition is 48.1% (active).

Consider `CCOC(=O)c1sc(NC(=O)CSc2nc(O)c(Cc3ccccc3)c(=O)[nH]2)nc1C`, for which the inhibition was -8.89% (inactive).

With `COc1ccc(N2CCC(CNC(=S)Nc3c(C)cccc3C)C2)cc1` (stereo not given), the inhibition was 4.09% (inactive).

`Cn1c(N)c(C(=O)COC(=O)c2cnc(Cl)c(Cl)c2)c(=O)n(C)c1=O`: the inhibition was -6.76% (inactive).

As for `COC(=O)c1ccccc1NC(=O)C1CCN(S(=O)(=O)c2cc(OC)ccc2OC)CC1`, the inhibition is -24.9% (inactive).

For the molecule `CCOc1ncccc1C(=O)N(C)CC(=O)Nc1ccc(F)cc1`, the inhibition was -7.65% (inactive).

`O=C(C1CCN(S(=O)(=O)c2ccc(Br)s2)CC1)N1CCN(C2CCCCC2)CC1`: the inhibition was -2.03% (inactive).

For `CS(=O)(=O)N(CC(=O)N1CCN(c2ccc(F)cc2)CC1)C1CCCCC1`, the inhibition is -13.7% (inactive).

As for `O=C1c2cccc3c([N+](=O)[O-])ccc(c23)C(=O)N1CC1CCCO1` (stereo not given), the inhibition is 77.4% (active).

On to `CC(C)NC(=O)NCCCCCCS(C)=O` (stereo not given), for which the inhibition was -8.38% (inactive).

Take `CC(C)Sc1nnc([C@H](Cc2ccccc2)NC(=O)OC(C)(C)C)o1`: the inhibition is -0.59% (inactive).

With `CN(C(=O)CSc1nnc(Nc2ccccc2)s1)C1CCS(=O)(=O)C1` (stereo not given), the inhibition was -10.1% (inactive).

Regarding `O=C(Nc1ccc(F)cc1)N1CCN(c2ccc(F)cc2)CC1`, the inhibition was -44% (inactive).

With `C[C@@H](NC(=O)OC(C)(C)C)c1nnc(S(=O)(=O)Cc2ccccc2)o1`, the inhibition was 64% (active).

For the molecule `CC(C)(C)C(=O)NCCCNc1ccc([N+](=O)[O-])cc1`, the inhibition was 4.36% (inactive).

`CCNC(=O)NNC(=O)C1CC(c2cccs2)=NO1` (stereo not given): the inhibition was -2.29% (inactive).

For `O=C(NNC(=S)NC(=O)c1cn(-c2ccccc2)nc1-c1ccccc1)c1ccncc1`, the inhibition is 13.1% (inactive).

With `Cc1cc(C)cc(Oc2nc3c(C)cccn3c(=O)c2/C=C(\C#N)C(=O)NC2CCS(=O)(=O)C2)c1` (stereo not given), the inhibition was -10.8% (inactive).

On to `Cc1ccc(CCC(=O)Nc2ncc(Cc3cc(Cl)ccc3Cl)s2)o1`, for which the inhibition is -6.95% (inactive).

For the molecule `Cc1cc(=O)n2[nH]c(-c3sccc3-n3c(C)ccc3C)cc2n1`, the inhibition was -27% (inactive).

For `NC(=O)COC(=O)c1cc(S(=O)(=O)N2CCN(c3ccccc3)CC2)ccc1Cl`, the inhibition is -4.86% (inactive).

On to `CN(C)CCNC(CC(=O)Nc1ccc(Cl)c(Cl)c1)C(=O)O` (stereo not given), for which the inhibition is 0.14% (inactive).

Consider `CN(C)C(=O)CSc1n[nH]c(-c2ccco2)n1`, for which the inhibition was -22.7% (inactive).

With `COc1cc(C(=O)N2C(=O)c3cccc(N)c3C2=O)cc(OC)c1OC`, the inhibition is 6.71% (inactive).

In the case of `CCc1nnc(NC(=O)CCN(c2ccc(C)cc2)S(=O)(=O)c2ccccc2)s1`, the inhibition is -0.25% (inactive).

For the molecule `O=C(/C=C/c1cccc([N+](=O)[O-])c1)NCCSCc1ccco1`, the inhibition is -14.7% (inactive).

Take `O=C(CSc1cccc[n+]1[O-])NCCCc1ccccc1`: the inhibition is 14.6% (inactive).

Regarding `Cn1nnnc1NCc1ccc(Cl)c(Cl)c1`, the inhibition is 4.37% (inactive).

Consider `CC(C)c1cc(NCc2ccccn2)n2c(nc3ccccc32)c1C#N`, for which the inhibition was 12.6% (inactive).

As to `O=C(CN1CCCCC1)Nc1ccccc1Cl`, the inhibition is -3.07% (inactive).

Consider `NC(=O)N/N=C\c1cccs1`, for which the inhibition is -18.6% (inactive).

Take `CC1(C)CCCC2=C1CC1C(=O)N(c3ccccc3)C(=O)C1C2` (stereo not given): the inhibition was -11.5% (inactive).

Consider `Cc1cc(C(=O)CSc2nc(N)cc(=O)[nH]2)c(C)n1-c1cccc(F)c1`, for which the inhibition was -13.7% (inactive).

On to `O=C(NC(Nc1nc2ccc([N+](=O)[O-])cc2s1)(C(F)(F)F)C(F)(F)F)c1ccccc1`, for which the inhibition is 41.2% (active).

As to `COc1cccc(NC(=O)c2nn(-c3ccc(OC)cc3OC)c(=O)c3ccccc23)c1`, the inhibition was -8.83% (inactive).

In the case of `Cc1ccc2c(c1)C1CN(C)CCC1N2C(=S)Nc1ccc(Cl)cc1Cl` (stereo not given), the inhibition was -21% (inactive).

As for `CC(C)C(C)(C#N)NC(=O)CSc1nncn1-c1ccccc1` (stereo not given), the inhibition was -9.99% (inactive).

On to `Cn1c(=O)c2c(nc(N/N=C/c3cccs3)n2Cc2ccc(Br)cc2)n(C)c1=O`, for which the inhibition was -19.2% (inactive).

As to `O=C(Cc1cccs1)N(CC1CCCO1)C1(C(=O)NC2CCCCC2)CCCCC1` (stereo not given), the inhibition is -13.5% (inactive).
